# From PubChem BioAssay AID1053180 (Broad Institute, 2014)
# Values joined by “and” are separate entries in the source; they are usually repeats but may differ in a detail not shown here. Identical values can stand only once. In all, about 9,600 compounds went through this assay and about 20 (0.2%) were called active.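 How the source made its calls: active means highest normalized replicate activity of 15 or more, or at least half the replicates reach 15 or more; inactive means neither condition met.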 The list comes from a sample in which actives are over-represented; it also holds similar structures and randomly drawn compounds. A structure can be active in one record and inactive in another.
# Experiment: Pax4 mRNA upregulation in alpha cells – RT-PCR, mouse alpha TC1 cells, single point, primary screen (AID 1053180);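 further: Pax4 Ct normalized to GAPDH with activation seen as lower delta delta Ct; plate controls were plate neutral control wells for no effect and Pax4 plasmid positive control for full effect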
# Conditions: Pax4 mRNA qPCR, 6 days, at 10 µM, stronger effect = higher value, 100% = Pax4 plasmid added at qPCR
row,Structure (SMILES),activation
1,Cc1cccc(-c2ccc(C3[C@@H]4CN(Cc5cccc(F)c5)C[C@H]3N4)cc2)c1 (stereo not given in full),50.5% (active) and 0.557% (inactive)
2,CNC[C@H]1OCc2cn(nn2)CCCC(=O)N([C@@H](C)CO)C[C@H]1C,0.005% (inactive)
3,CCCN(C)C[C@H]1OCCCC[C@@H](C)Oc2ccc(NC(=O)CCCN(C)C)cc2C(=O)N([C@H](C)CO)C[C@@H]1C,0.002% (inactive)
4,CCC(=O)N1[C@H](CO)[C@@H]2c3ccccc3N(C(=O)Nc3ccc(Cl)cc3)C[C@@H]21,-0.0015% (inactive)
5,CN(C)C(=O)c1ccc(-c2ccc([C@H]3[C@H](C#N)N(C(=O)C4CC4)[C@H]3CO)cc2)cc1,0.0005% (inactive)
6,O=C(Cc1ccccc1)N1CC[C@@H]2[C@@H](CO)Nc3ccc(C#Cc4cccc(F)c4)cc3[C@@H]21,0.0035% (inactive)
7,N#C[C@@H]1N[C@@H](CO)[C@@H]1c1ccc(C#CC2CCCCC2)cc1,0.001% (inactive)
8,O=C(NC1CCCC1)N[C@H]1C=C[C@H](CC(=O)N2CCOCC2)O[C@H]1CO,0.0045% (inactive)
9,C/C=C/c1ccc([C@@H]2[C@@H](CO)N3C(=O)CN(Cc4ccc(F)cc4)C[C@@H]23)cc1,0.0005% (inactive)
10,COCC(=O)N1CC(=O)N2[C@H](CO)[C@H](c3ccc(-c4ccccc4F)cc3)[C@@H]2C1,0% (inactive)
11,C(=C\c1ccc(C2[C@@H]3CN(Cc4ccc5c(c4)OCO5)C[C@H]2N3)cc1)/c1ccccc1 (stereo not given in full),10.3% (active) and 0.0555% (inactive)
12,CO[C@H]1CN(C)C(=O)c2cc(NC(=O)Nc3cccc(Cl)c3)ccc2OC[C@H](C)N(C(=O)Nc2c(C)noc2C)C[C@@H]1C,0.004% (inactive)
13,O=C(C[C@H]1CC[C@@H]2[C@H](COC[C@H](O)CN2Cc2ccc3c(c2)OCO3)O1)N1CCCCC1,0.002% (inactive)
14,CS(=O)(=O)Nc1ccc2c(c1)[C@@H]1C[C@@H](CC(=O)NCc3cc(F)ccc3F)O[C@H](CO)[C@@H]1O2,0.007% (inactive)
15,CC(=O)N1[C@@H]2Cn3c(ccc(-c4cccnc4)c3=O)[C@H]1[C@@H](C(=O)NC1Cc3ccccc3C1)[C@@H]2CO,0% (inactive)
16,O=C(C[C@@H]1C[C@@H]2c3cc(NS(=O)(=O)c4ccc(F)cc4)ccc3O[C@@H]2[C@@H](CO)O1)N1CCc2ccccc2C1,0.011% (inactive)
17,N#C[C@@H]1[C@@H](c2ccccc2-c2ccccc2F)[C@H](CO)N1C(=O)Cc1ccccc1,0.001% (inactive)
18,CO[C@H]1CC[C@@H]2CCOc3c(C#N)cccc3C(=O)N(C)C[C@@H](OC)[C@@H](C)C(=O)N(C)C[C@H]1O2,-0.0005% (inactive)
19,O=C(c1cccc(F)c1)N1CC(=O)N2[C@@H](CO)[C@H](c3ccc(C4=CCCCC4)cc3)[C@@H]2C1,0.025% (inactive)
20,Cc1nc(N2[C@@H](C#N)[C@@H](c3ccccc3)[C@@H]2CO)sc1C,0.0005% (inactive)

row,Structure (SMILES),activation
1,COc1ccc(CN2[C@@H]3CN(C(=O)NC(C)C)c4ccccc4[C@@H]3[C@@H]2CO)cc1,-0.0005% (inactive)
2,Fc1ccccc1-c1ccc(C2[C@@H]3CN(Cc4ccccn4)C[C@H]2N3)cc1 (stereo not given in full),0.412% (inactive) and 0.0165% (inactive)
3,CO[C@@H]1CN(C)C(=O)c2ccc(NC(=O)c3ccccc3F)cc2OC[C@H](C)N(C)C[C@H]1C,0.0025% (inactive)
4,O=C(C[C@@H]1C[C@@H]2c3cc(NS(=O)(=O)c4ccccc4)ccc3O[C@@H]2[C@H](CO)O1)NCC(F)(F)F,0.001% (inactive)
5,CCS(=O)(=O)Nc1ccc2c(c1)C(=O)N(C)C[C@H](OC)[C@@H](C)CN(C(=O)c1ccc3c(c1)OCO3)[C@@H](C)CO2,0% (inactive)
6,C[C@@H]1CCCCO[C@H](CN(C)C(=O)c2ccncc2)[C@H](C)CN([C@H](C)CO)C(=O)c2cc(NS(=O)(=O)c3cccs3)ccc2O1,0.001% (inactive)
7,Cc1nn(C)cc1NC(=O)C[C@@H]1CC[C@@H]2[C@@H](COc3ccc(NC(=O)c4cccc(F)c4)cc3C(=O)N2C)O1,0.0025% (inactive)
8,C[C@H]1CN([C@@H](C)CO)C(=O)Cc2cc(NC(=O)C3CCCCC3)ccc2O[C@H]1CN(C)Cc1ccc(Cl)c(Cl)c1,0.106% (inactive)
9,O=C(NCc1ccccc1)[C@H]1[C@H](CO)[C@H]2Cn3c(cccc3=O)[C@@H]1N2C(=O)Cc1ccccn1,0% (inactive)
10,CO[C@H]1CC[C@H]2CCOc3c(C#N)cccc3C(=O)N(C)C[C@H](OC)[C@H](C)C(=O)N(C)C[C@@H]1O2,-0.0005% (inactive)
11,COCC(=O)N1CCC2(CC1)CN(Cc1ccccc1Cl)[C@H](CO)c1[nH]c3cc(OC)ccc3c12,0.0015% (inactive)
12,CO[C@H](CN(C)C(=O)C1CCOCC1)[C@@H](C)CN(C(=O)Nc1ccc(C(F)(F)F)cc1)[C@@H](C)CO,0.0085% (inactive)
13,CO[C@@H](CN(C)Cc1cc(F)ccc1F)[C@@H](C)CN(C(=O)Nc1ccc(C(F)(F)F)cc1)[C@H](C)CO,19.2% (active)
14,C/C=C/c1ccc(C2[C@@H]3CN(C(=O)Nc4ccc(C(F)(F)F)cc4)C[C@H]2N3)cc1 (stereo not given in full),32.9% (active) and 0.0565% (inactive)
15,CN1c2ccc(-c3ccccc3)cc2[C@@H]2[C@@H](CCN2C(=O)NC2CCCCC2)[C@H]1CO,0.001% (inactive)
16,C[C@@H]1CN([C@H](C)CO)C(=O)Cc2cc(NS(=O)(=O)c3ccc(Cl)cc3)ccc2O[C@@H]1CN(C)C(=O)Nc1ccc(C(F)(F)F)cc1,0.005% (inactive)
17,Fc1cccc(-c2ccc(C3[C@@H]4CN(Cc5cncnc5)C[C@H]3N4)cc2)c1 (stereo not given in full),0.047% (inactive) and 0.0125% (inactive)
18,Cn1cnc(S(=O)(=O)N[C@H]2CC[C@H](CC(=O)NCC3CCCCC3)O[C@@H]2CO)c1,-0.0005% (inactive)
19,COc1ccc(S(=O)(=O)Nc2ccc3c(c2)CC(=O)N([C@H](C)CO)C[C@@H](C)[C@@H](CN(C)Cc2ccc(C(=O)Nc4ccccc4N)cc2)O3)cc1,0.03% (inactive)
20,O=C(C[C@@H]1C[C@H]2c3cc(NC(=O)NC4CCCC4)ccc3O[C@H]2[C@H](CO)O1)NCc1ccccc1F,0.02% (inactive)

row,Structure (SMILES),activation
1,COc1cc(CN2C[C@@H]3N[C@H](C2)C3c2ccc(-c3ccc(C#N)cc3)cc2)cc(OC)c1 (stereo not given in full),3.96% (inactive) and 9.29% (active)
2,Fc1ccc(-c2ccc(C3[C@@H]4CN(Cc5ccccc5)C[C@H]3N4)cc2)cc1 (stereo not given in full),1.66% (inactive) and 0.0585% (inactive)
3,c1cc(-c2ccc(C3[C@@H]4CN(Cc5nccs5)C[C@H]3N4)cc2)ccn1 (stereo not given in full),0.0255% (inactive)
4,Cc1ccccc1S(=O)(=O)N1C[C@@H]2N[C@H](C1)C2c1ccc(-c2cccc(C#N)c2)cc1 (stereo not given in full),0.966% (inactive) and 11.5% (active)
5,COCC#Cc1ccc([C@H]2[C@@H](CO)N3CCCCN(C(=O)NC4CCCC4)C[C@H]23)cc1,0.001% (inactive)
6,CCS(=O)(=O)Nc1ccc2c(c1)C(=O)N(C)[C@@H]1CC[C@H](CC(=O)NC3CCCCC3)O[C@@H]1CO2,0% (inactive)
7,C[C@H](CO)N1C[C@H](C)[C@@H](CN(C)Cc2ccccc2)Oc2c(NC(=O)Cc3cn(C)c4ccccc34)cccc2C1=O,13.8% (active)
8,CO[C@@H](CN(C)C(=O)c1ccc2c(c1)OCO2)[C@@H](C)CN([C@H](C)CO)S(=O)(=O)c1ccc(Cl)cc1,0.019% (inactive)
9,COc1ccc2c3c([nH]c2c1)[C@@H](CO)NCC31CN(Cc2cc(F)ccc2F)C1,0.0025% (inactive)
10,O=C(CC1CC1)N1CC[C@@H]2[C@H]1c1cc(-c3ccc(F)cc3)ccc1N[C@@H]2CO,0.0045% (inactive)
11,COc1ccc2c3c([nH]c2c1)[C@H](CO)N(C(=O)Nc1ccc(F)cc1)CC31CN(S(=O)(=O)c2ccc(C)cc2)C1,0.006% (inactive)
12,O=C(Nc1ccc(F)cc1)N1C[C@@H]2N[C@H](C1)C2c1ccc(/C=C/c2ccccc2)cc1 (stereo not given in full),1.76% (inactive)
13,C/C=C/c1ccc([C@@H]2[C@H](CO)N(C(C)=O)[C@H]2CN(C(C)=O)C2CCCC2)cc1,0.004% (inactive)
14,COCC(=O)Nc1ccc2c(c1)OC[C@H](C)N(C)C[C@H](C)[C@H](OC)CN(C)C2=O,0% (inactive)
15,N#C[C@H]1[C@@H](c2ccccc2-c2cccc(F)c2)[C@H](CO)N1C(=O)CN1CCOCC1,0.006% (inactive)
16,COc1ccc(S(=O)(=O)Nc2ccc3c(c2)CC(=O)N([C@H](C)CO)C[C@H](C)[C@H](CN(C)Cc2ccc(C(=O)Nc4ccccc4N)cc2)O3)cc1,15.1% (active)
17,C(=C\c1ccc(C2[C@@H]3CN(Cc4nccs4)C[C@H]2N3)cc1)/c1ccccc1 (stereo not given in full),0.714% (inactive) and 0.0635% (inactive)
18,O=C1CNC[C@@H]2[C@H](c3ccc(-c4ccccc4F)cc3)[C@@H](CO)N12,0% (inactive)
19,COc1cccc(CN2C[C@@H]3N[C@H](C2)C3c2ccc(-c3ccccc3C)cc2)c1 (stereo not given in full),0.0245% (inactive) and 0.039% (inactive)
20,N#C[C@@H]1[C@H](c2ccccc2C2=CCCCC2)[C@H](CO)N1C(=O)CN1CCOCC1,0% (inactive)
